In the library only some 11% were active in any assay of this set; here they are far more common.
HCV inhibitor = inhibitors of hepatitis C virus infection. Huh7.5.1 HCVcc-Cre infection, luciferase reporter, 44 h. actives 3.4% (n = 340,000). AID 651820. Potency, µM (doses to about 41.8 µM), inactives show top-dose activity change, negative = inhibition, most hits filed as inhibitors; also: % is scaled to controls: 0 for no effect and ±100 for the full control effect
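Seed cells (1,000/well) for 4 h; treat with compound and infect with HCVcc-Cre, moi about 0.5. Incubate 44 h, then detect luciferase activity.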
Vaccinia Venus = vaccinia inhibition (Venus reporter); Vaccinia virus Venus reporter expression, fluorescence; actives 0.46% (n = 330,000); Potency, µM (highest dose often 36.5 µM), for the others: at the top dose activity change, negative = inhibition, actives largely listed as inhibitors; AID 720580; calls by dose curve; tested in A549 cells; also: % is scaled to controls: 0 for no effect and ±100 for the full control effect; nearly all actives have a fitted effect of over 30% in size
Vaccinia mCherry = inhibitors of vaccinia virus infection (mCherry reporter signal) | Vaccinia virus mCherry reporter infection, fluorescence | Potency, µM (series often up to 36.5 µM), without a hit: at the highest dose activity change, negative = inhibition, hits mostly inhibitors | actives 0.63% (n = 310,000); calls by dose curve; tested in A549 cells; also: % is scaled to controls: 0 for no effect and ±100 for the full control effect; nearly all actives have a fitted effect of over 35% in size
Pf growth 48h = inhibits P. falciparum growth in the first generation, 48 h; P. falciparum luciferase growth in erythrocytes, 48 h; Potency, µM (top dose mostly 28.7 µM), for the others: top-dose activity change, negative = inhibition, hits mostly inhibitors; actives 5.9% (n = 310,000); AID 504832; also: % is scaled to controls: 0 for no effect and ±100 for the full control effect
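Luciferase-expressing parasites in RBCs, 2% Hct / 0.1% parasitemia final; RPMI 1640 + 0.5% Albumax; 37 C, 5% CO2, one generation; luminescence read-out, lower signal = inhibition.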
NS1 function inh = blocks influenza NS1 protein function. Potency, µM (series often up to 46.1 µM), inactives show top-dose activity, positive = more growth. actives 0.4% (n = 270,000). AID 2326; calls by dose curve; also: actives are rising curves; nearly all actives have a fitted effect of over 50% in size
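Compounds were scored for reversing the slow growth caused by influenza A NS1 in S. cerevisiae, measured by optical density at 600 nm. Assay medium contained 2% galactose at pH 6.0; NS1-free yeast of the same strain were the positive control.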
Pf growth 96h = inhibits malaria parasite growth, 96 h; P. falciparum luciferase reporter growth, 96 h; AID 504834; Potency, µM (highest dose often 28.7 µM), for the others: at the top dose activity change, negative = inhibition, hits mostly inhibitors; actives 6.9% (n = 320,000); also: % is scaled to controls: 0 for no effect and ±100 for the full control effect
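Two-generation exposure (96 h) targets delayed-death phenotype. Reporter parasites carrying integrated firefly luciferase, in red cells at 2% hematocrit and 0.05% parasitemia final, kept at 37 C, 5% CO2; luminescence loss indicates inhibition.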
An asterisk follows results filed as active; i = inactive; ? = inconclusive; · = no result shown; [ ] = dose if it differs, or a comment. Unless noted, calls follow the shape of the dose curve; as a rule, active = well fitted inhibition curve with a large enough effect; inconclusive = small, poorly fitted or top-dose-only effect, or another doubt; inactive = no such curve, though single readings can be large or run the other way. Potency is read from the fitted curve at half-maximal effect.

SMILES	HCV inhibitor	Vaccinia Venus	Vaccinia mCherry	Pf growth 48h	NS1 function inh	Pf growth 96h
CC1(C)c2ccccc2C(=O)c2ccccc21	-0.1%	-13.7%	-13.3%	·	·	·
CC(=O)N[C@@H](Cc1c[nH]c2ccccc12)C(=O)OCc1ccc(C#N)cc1	5.8%	-7.2%	-33.6%	-2.2%	-10.6%	3.9%
CC1(C)Cc2cccc(OCC(=O)OCC(=O)c3ccccc3)c2O1	3.8%	·	·	-13.6%	·	31.1%
CCOC(=O)c1c(NC(=O)COC(=O)c2nccnc2N)sc(C(=O)N(C)C)c1C	?	-14.0%	-9.1%	?	·	3.5%
CN1CCN(C(=O)CCN2C(=O)/C(=C/c3ccccc3Cl)SC2=S)CC1	?	55.9%	-0.5%	-24.3%	4.1%	0.3%
O=C(O)/C=C\C(=O)Nc1ccccc1N1CCN(c2ccccc2)CC1	4.2%	·	·	-9.9%	17.5%	?
CCOc1ccc(S(=O)(=O)N2CCCCC2)cc1NC(=O)Cc1cccc(C(F)(F)F)c1	?	·	·	?	·	9.28µM*
Cc1nn(CCC#N)c(NC(=O)c2ccc(Cl)cc2Cl)c1P(=O)(Nc1ccc([N+](=O)[O-])cc1)N1CCOCC1 (stereo not given)	23.3%	·	·	8.28µM*	-9.9%	·
CCN(CC)c1ccc(NC(=O)COC(=O)c2cccs2)cc1	16.8%	·	·	·	-13.9%	16.7%
CC(C)c1ccc(/C=C/C(=O)NC(=S)Nc2ccc(CN3CCOCC3)cc2)cc1	?	-12.4%	i	?	25.0%	5.22µM*
COC(=O)c1cc(NC(=O)c2c(F)c(F)c(F)c(F)c2F)cc(C(=O)OC)c1	12.6µM*	-17.3%	i	4.7%	-23.6%	?
O=C(Nc1ccc(Br)cc1)c1cccc(N2C(=O)C3C4CCC(C4)C3C2=O)c1 (stereo not given)	25.1µM*	-24.5%	-26.1%	-7.0%	6.9%	-7.0%
COc1ccccc1NC(=O)c1cn(CCC#N)nc1-c1ccc(F)cc1	5.4%	-13.0%	i	-4.8%	4.8%	11.7µM*
COC(=O)[C@]12CCCCC=C1N(Cc1ccc(Cl)cc1Cl)C(=O)[C@H](CC(=O)NCCCN1CCCC1=O)C2	·	-4.3%	i	·	·	·
O=C(Nc1cc(S(=O)(=O)N2CCOCC2)ccc1Cl)c1ccncc1	16.0%	-9.7%	-11.1%	·	·	·
O=C(COC(=O)c1c2c(nc3ccccc13)/C(=C\c1ccco1)CC2)NC1CCCC1	?	-23.0%	-23.4%	·	·	·
COc1ccc(N(C(=O)c2snc(C(N)=O)c2N)C(C(=O)NCC2CCCO2)c2ccc(C)o2)cc1OC (stereo not given)	?	-5.3%	?	8.28µM*	5.4%	45.4%
C/C(=N\NC(=O)c1ccc(OC2OCCOC2Oc2ccc(C(=O)N/N=C(\C)c3ccncc3)cc2)cc1)c1ccncc1 (stereo not given)	?	·	·	1.65µM*	3.2%	?
C=C1c2cccc(O)c2C(O)=C2C(=O)[C@]3(O)C(O)=C(C(N)=O)C(=O)C(N(C)C)C3C(O)C12 (stereo not given in full)	·	-4.2%	-9.9%	·	·	·
C=C1C(=O)[C@@]23[C@H](O)C[C@@H]4C(C)(C)CC[C@H](O)[C@@]4(C)[C@@H]2CC[C@@H]1[C@H]3O	?	2.51µM*	?	14.7µM*	-17.6%	?
O=C([O-])c1cc(-c2ccccc2)cc(-c2ccccc2)[n+]1Cc1ccccc1	-5.9%	·	·	0.522µM*	·	0.522µM*
Cc1cc(-c2ccco2)n(CC(=O)NCc2ccccc2)n1	3.3%	-5.7%	38.4%	·	-4.1%	-21.6%
CCOc1ccc(N2C(=O)Nc3ccccc3C2(O)C(=O)NCc2ccc(OC)cc2)cc1 (stereo not given)	-19.0%	-8.3%	-1.5%	-13.2%	·	13.3%
CCCCNC(=O)c1ccc(N2CCOCC2)c(NS(=O)(=O)c2ccc(OC)cc2)c1	3.0%	·	·	7.38µM*	-28.1%	49.4%
O=C(Cc1ccccc1)N(Cc1cccnc1)c1nc2c(F)cc(F)cc2s1	·	-8.0%	-15.6%	·	·	·
SMILES	HCV inhibitor	Vaccinia Venus	Vaccinia mCherry	Pf growth 48h	NS1 function inh	Pf growth 96h
CC(C)c1ccc(C(=O)NN2CCOCC2)cc1	17.6%	·	·	-24.9%	19.7%	-17.7%
CCOc1ccccc1NC(=S)Nc1ccccc1F	5.6%	-10.8%	·	0.9%	-1.0%	13.1µM*
CCOC(=O)CSc1nc2c(sc(=S)n2-c2ccccc2)c(=O)n1-c1ccc(OC)cc1OC	-19.8%	·	·	10.4µM*	?	10.8%
Cc1cccc(C)c1OCC(=O)Nc1ccc(Cl)cc1C(=O)c1ccccc1	·	-2.4%	-9.8%	·	·	·
O=C(NCC(c1ccco1)N1CCCCC1)c1cc2c(s1)CCCC2 (stereo not given)	?	·	·	8.28µM*	·	1.65µM*
COC(=O)c1ccc(NC(=O)c2cccc(N3C(=O)C4C5C=CC(C6CC56)C4C3=O)c2)cc1 (stereo not given)	5.01µM*	-14.7%	-16.0%	19.6%	-48.3%	?
CCCCN1C2CCCC1CC(NC(=O)c1ccccc1Cl)C2 (stereo not given)	2.5%	·	·	-17.2%	-16.0%	?
Cc1ccc(S(=O)(=O)N2CCN(c3ncccn3)CC2)cc1C	-2.9%	-14.1%	-4.6%	·	·	·
O=C(CCN1C(=O)/C(=C\c2ccccc2F)SC1=S)N1CCOCC1	·	12.6µM*	?	·	·	·
O=S(=O)(c1ccc2c(c1)OCCO2)N1CCN(c2ncnc3sccc23)CC1	1µM*	-22.0%	?	?	·	-20.1%[5.75 µM]
COc1ccccc1CNc1ncnc2sccc12	?	-5.6%	i	-27.9%	-10.0%	-24.7%
CC(=O)Nc1ccc(Cl)cc1C(=O)c1ccc[nH]1	·	-18.3%	-1.0%	·	·	·
COc1cc2ncc(S(=O)(=O)c3ccccc3)c(N3CCCC(C)C3)c2cc1OC (stereo not given)	11.2µM*	?	?	?	-50.8%	11.0%
CC1CCN(CCCOc2ccc(Cl)cc2Br)CC1	-13.2%	-15.7%	-8.0%	-15.1%	·	?
COc1ccc(-c2csc3nc(C)nc(N4CCCCC4)c23)cc1OC	?	-23.2%	-22.4%	?	·	4.65µM*
O=C(OCC(=O)N1CCCc2ccccc21)c1cnc(Cl)c(Cl)c1	5.01µM*	·	·	-0.2%	-9.3%	5.8%
Cc1ccc(CC2SC(=Nc3ccccc3)N(c3ccccc3)C2=O)cc1 (stereo not given)	-8.5%	-19.3%	-16.0%	10.4µM*	-18.3%	197.3%
CC1CCN(CCOCCOc2ccc(Cl)cc2Br)CC1	22.4µM*	-22.3%	-21.5%	?	-10.2%	6.57µM*
CCOC(=O)c1csc(NC(=O)c2ccc(S(=O)(=O)N(CC)CC)cc2)n1	-9.6%	·	·	2.8%	15.2%	-10.6%
CC1CCN(C(=O)c2ccc(N3CC4CC(C3)c3cccc(=O)n3C4)c([N+](=O)[O-])c2)CC1 (stereo not given)	32.7%	-13.1%	-1.3%	8.9%	-2.2%	2.33µM*

Compound activity as filed in PubChem.
